Experimental data published in the supplement of paper PMC12645437, “Orthogonal IMiD-Degron Pairs Induce Selective Protein Degradation in Cells” (ACS Chemical Biology, 2025).
The full ranking holds about 8,300 sequences; the median of “log2 fold change of degron read counts, EGFP-low vs EGFP+ sorted cells (limma voom), compound-induced degradation” is about -1.1, and the highest 2% start at about 3.2. Only a selection was taken, and the highest values are over-represented in it overall.

Biological target: T1, CRBN, Q96SW2
T1 chain: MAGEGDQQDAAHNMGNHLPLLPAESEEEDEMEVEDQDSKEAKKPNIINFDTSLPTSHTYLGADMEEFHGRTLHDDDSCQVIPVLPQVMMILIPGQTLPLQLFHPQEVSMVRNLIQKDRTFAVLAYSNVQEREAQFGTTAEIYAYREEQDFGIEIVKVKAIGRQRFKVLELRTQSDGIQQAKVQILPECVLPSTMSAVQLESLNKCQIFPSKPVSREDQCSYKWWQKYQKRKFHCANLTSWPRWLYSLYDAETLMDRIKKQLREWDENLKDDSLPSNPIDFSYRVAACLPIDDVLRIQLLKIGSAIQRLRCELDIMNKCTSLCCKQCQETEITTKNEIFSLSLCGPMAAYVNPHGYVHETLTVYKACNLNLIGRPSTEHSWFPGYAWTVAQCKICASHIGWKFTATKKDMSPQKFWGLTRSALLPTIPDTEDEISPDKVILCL
Assay: log2 fold change of degron read counts, EGFP-low vs EGFP+ sorted cells (limma voom), compound-induced degradation; higher = more compound-induced degradation of the degron-EGFP fusion; degrons are variants of IKZF1/3 zinc finger 2; compound dose not given here
Conditions: Jurkat, 18 h

[1] = compound: compound 19 (5-tert-butyl-thalidomide)
[2] = compound: compound 22 (5-morpholino-thalidomide)
[3] = compound: compound 33 (diphenyl IMiD analogue)
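Further: pooled lentiviral library of zinc finger degron-EGFP fusions in mCherry-positive Jurkat cells, FACS-sorted after compound exposure, with degron abundance counted by next-generation sequencing.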

Sequence | log2 fold change of degron read counts [1] | log2 fold change of degron read counts [2] | log2 fold change of degron read counts [3] | log2 fold change of degron read counts (compound: thalidomide)
LRCNQCGFLCTQKGNLLRHIKL [46L_47R_49N_50Q_52G_53F_54L_55C_67L_, Q9UKT9] | -1.18 | -1.92 | -1.55 | -1.3
FLCSVCGHVFTQKGNLLRHIKL [46F_47L_49S_50V_52G_53H_54V_55F_67L_, Q9UKT9] | -2.42 | -2.11 | -2.5 | -2.18
FFCEQCGAAFTQKGNLLRHIKL [46F_47F_49E_50Q_52G_53A_54A_55F_67L_, Q9UKT9] | 0.842 | 1.01 | 0.32 | -1.11
FTCNQCGAMFTQKGNLLRHIKL [46F_47T_49N_50Q_52G_53A_54M_55F_67L_, Q9UKT9] | -2.5 | -2.41 | -1.29 | -1.58
FWCPQCGARFTQKGNLLRHIKL [46F_47W_49P_50Q_52G_53A_54R_55F_67L_, Q9UKT9] | 0.926 | 3.08 | 0.0765 | 0.0591
FGCEVCGAQFTQKGNLLRHIKL [46F_47G_49E_50V_52G_53A_54Q_55F_67L_, Q9UKT9] | 3.18 | 2.36 | 1.12 | 0.866
FTCEVCGAQFTQKGNLLRHIKL [46F_47T_49E_50V_52G_53A_54Q_55F_67L_, Q9UKT9] | -0.192 | 2.19 | 2.27 | 2.79
FFCEVCGAQFTQKGNLLRHIKL [46F_47F_49E_50V_52G_53A_54Q_55F_67L_, Q9UKT9] | 3.36 | 3.6 | 2.42 | 1.89
